Results filed as inconclusive are left out. A call without a number means that no potency is given here. Values without a mark were called inactive. Active and inactive are the calls of the source. Calls follow the shape of the dose curve; as a rule, active = well fitted cell-killing curve with a large enough effect; inconclusive = small, poorly fitted or top-dose-only effect, or effect the other way; inactive = flat fitted curve, though single readings scatter.
Test system: Tov112D
Test: Primary qHTS to identify gynecologic anti-cancer compounds using libraries of approved drugs and bioactive compounds (AID 1345084); also: nearly all actives have a fitted effect of over 55% in size
Conditions: Gynecologic cancer cell panel viability, ATPlite luminescence, 48 h; series mostly up to 57.5 µM
Method in brief: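 Cells, 1,000 per well, plated 16 h, then exposed 48 h at 37 C to compounds. Viability by ATPlite luminescence after 15 min at room temperature.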

| SMILES | Potency | activity change, negative = cytotoxicity |
| --- | --- | --- |
| COc1ccc2c(c1O)OC[C@H]1c3ccc(O)cc3O[C@@H]21 | inactive |  |
| Cc1c(CN(C)C(=O)/C=C/c2cnc3c(c2)CCC(=O)N3)oc2ccccc12 | inactive |  |
| COC1=CC(=O)C[C@@H](C)[C@]12Oc1cc(OC)cc(OC)c1C2=O | inactive |  |
| CC1CCC2(C(=O)OC3OC(CO)C(O)C(O)C3O)CCC3(C)C(=CCC4C5(C)CC(O)C(O)C(C)(C(=O)O)C5CCC43C)C2C1(C)O (stereo not drawn) | inactive |  |
| CC1CCC2C(C)(C)CC(C)(CO)C2(O)C1C(=O)O (stereo not drawn) | inactive |  |
| O=c1c2ccccc2nc2n1CCC2O (stereo not drawn) | inactive |  |
| CC(C)(O)c1ccc2c(c1)C(=O)CC1[C@](C)(CO)CCC[C@]21C (stereo partly drawn) | inactive |  |
| CC1CCC2C(C)(C)C(O)CCC2(C)C12Cc1c(O)cc3c(c1O2)C(N)=NC3 (stereo not drawn) | inactive |  |
| C=CC1(C)CC(O)C2(CCC3C(C)(C(=O)O)CCCC3(C)C2=O)C1 (stereo not drawn) | inactive |  |
| CC1(C)CC2C3=CCC4C5(C)CCC(OC6OC(CO)C(O)C(OC7OC(CO)C(O)C(OC8OC(CO)C(O)C(OC9OC(COC%10OC(CO)C(O)C(O)C%10O)C(O)C(O)C9O)C8O)C7O)C6O)C(C)(C)C5CCC4(C)C3(C)CCC2(C(=O)O)CC1O (stereo not drawn) |  | 1.66% [at 6.55 µM] |
| CC1CCC2(C)C(CC(O)C(O)C23CO3)C1(C)CCC1=CC(=O)OC1O (stereo not drawn) | inactive |  |
| COC1C=C([C@@H]2CC=C3[C@@]4(C)C(CC[C@]32C)[C@@]2(C)C=CC(=O)C(C)(C)C2C[C@H]4OC(C)=O)C(=O)O1 (stereo partly drawn) | inactive |  |
| CCNC(=O)[C@H]1O[C@H](n2cnc3c(NCC(c4ccccc4)c4ccccc4)nc(C(=O)NCCNC(=O)NC4CCN(c5ccccn5)CC4)nc32)[C@H](O)[C@@H]1O | inactive |  |
